HP1b binding inh – HTS for Inhibitors of HP1-beta Chromodomain Interactions with Methylated Histone Tails; Chromobox protein homolog 1 (Homo sapiens), P83916; AlphaScreen HP1-beta / biotin-H3K9me3 peptide binding; Potency, µM (top dose mostly 114 µM), hits mostly inhibitors; actives 0.56% (n = 390,000); AID 540317, 2011; note: nearly all actives have a fitted effect of over 70% in size
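Compound inhibition of the preformed complex between 50 nM HP1-beta and 50 nM biotinylated H3K9me3 peptide was read by AlphaScreen. Buffer was PBS pH 7.4 with 0.01% Tween-20. Incubations ran 30 min at room temperature, with 10 ug/mL donor/acceptor beads.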
G9a inh – qHTS Assay for Inhibitors of Histone Lysine Methyltransferase G9a; Histone-lysine N-methyltransferase EHMT2 (Homo sapiens), Q96KQ7; G9a H3K9 monomethylation, AlphaScreen, 2 h; Potency, µM (doses to about 102 µM), usual class: inhibitors; actives 8.8% (n = 350,000); note: nearly all actives have a fitted effect of over 75% in size
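Using a bead-based AlphaScreen, monomethylated H3K9 product from 2 h room-temperature reactions (G9a 20 nM, peptide 500 nM, SAM 20 uM) was detected with 0.5 ug/mL rabbit anti-H3K9me1 antibody.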
PLK1 PBD inh – qHTS for Inhibitors of PLK1-PDB (polo-like kinase 1 - polo-box domain): Primary Screen; Serine/threonine-protein kinase PLK1 (Homo sapiens), P53350; Plk1 PBD binding of FITC phosphopeptide, fluorescence polarization; Potency, µM, usual class: inhibitors; actives 2.8% (n = 360,000); note: series mostly up to about 57 µM; nearly all actives have a fitted effect of over 65% in size
BAZ2B block – qHTS Assay for Inhibitors of BAZ2B; Potency, µM (top dose mostly 114 µM), usual class: inhibitors; actives 4.4% (n = 360,000); AlphaScreen BAZ2B-H3K14Ac peptide displacement; AID 504333, 2011; note: nearly all actives have a fitted effect of over 60% in size
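Complex of BAZ2B and biotin-H3K14Ac (50 nM apiece) forms over 30 min at RT, then faces library compounds up to 110 uM for another 30 min; AlphaScreen beads added, 20 min dark incubation, luminescence read.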
ALOX12 inh – Primary qHTS assay for inhibitors of human arachidonate 12S-lipoxygenase (ALOX12): Round 2 | AID 1671190, 2021 | Potency, µM (doses to about 108 µM), actives largely listed as inhibitors | actives 1.1% (n = 580,000) | Polyunsaturated fatty acid lipoxygenase ALOX12 (Homo sapiens), P18054 | purified 12hLO, xylenol orange hydroperoxide absorbance
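Purified human 12hLO (150 nM final) in 25 mM Hepes, 0.01% Triton X-100, pH 7.0 was preincubated 15 min at room temperature with compound. Then 40 uM arachidonic acid was added, 30 min. Hydroperoxide was read by Fe-XO absorbance ratio 573/405 nm.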
JMJD2A Tudor – qHTS Assay for Inhibitors of JMJD2A-Tudor Domain; Lysine-specific demethylase 4A (Homo sapiens), O75164; AlphaScreen JMJD2A-Tudor / H3K4me3 peptide binding; Potency, µM (series often up to 114 µM), hits mostly inhibitors; actives 4.4% (n = 390,000); AID 504339, 2011; note: nearly all actives have a fitted effect of over 50% in size
Hits are given with their value; . = inactive; ? = inconclusive; / = no result given; ! = not confirmed by another sample; [ ] = dose if it differs, or a comment. Shown are actives, neighbours in structure and some others; about 9% of the full set was active somewhere. Calls come from the whole dose curve; as a rule, active = well fitted curve in the direction sought with a large enough effect; inconclusive = small, poorly fitted or top-dose-only effect, or another doubt; inactive = no such curve, though single readings can be large; an effect the other way counts as inactive or inconclusive.

SMILES	HP1b binding inh	G9a inh	PLK1 PBD inh	BAZ2B block	ALOX12 inh	JMJD2A Tudor
COc1ccc(OCC(=O)Nc2ccccc2OC)cc1	.	.	.	.	.	.
COc1ccc(C(=O)N2CCc3cc(OC)c(OC)cc3C2c2ccc(OC)c(OC)c2)cc1OC (stereo not drawn)	.	.	.	?	.	.
CC1(C)C(c2cccs2)=[N+]([O-])C2(CCCCC/C2=N\O)N1O (stereo not drawn)	.	.	.	.	.	.
CCOC(=O)c1c(S(=O)(=O)NCC(=O)N2CCN(c3cccc(OC)c3)CC2)c(C)n(C)c1C	.	.	.	?	.	.
Cn1c(CSCc2ccccc2Cl)n[nH]c1=S	.	/	.	.	?	?
CC1CCCCN1C(=O)COc1ccc(S(=O)(=O)N2CCCC2)cc1[N+](=O)[O-] (stereo not drawn)	.	.[12.7 µM]	.	.	.	.
N#Cc1cccc(NC(=O)O[C@@H]2CO[C@H]3[C@@H]2OC[C@@H]3n2nnnc2SC2CCCC2)c1	/	/	/	/	.	/
CCOc1ccc(CN2CCNC(=O)C2CC(=O)NCc2ccccn2)cc1 (stereo not drawn)	.	?	.	.	.	.
O=C1CC(Nc2ccc(N3CCOCC3)cc2)C(=O)N1Cc1ccccc1 (stereo not drawn)	.	8.91µM	.	?	.	?
O=C(c1cc2c(s1)CCCC2)N1CCN(C(=O)C2CCCO2)CC1 (stereo not drawn)	.	16µM	.	.	.	.
Cc1cc(C)cc(OCCCCn2cncn2)c1	?	10µM	.	?	?	28µM
N#C/C(=C\c1c(Oc2ccc(F)cc2)nc2ccccn2c1=O)c1nc2ccccc2s1	.	2.2µM	/	.	?	.
Cc1ccc(NC(=S)NC2CCSc3ccccc32)cc1C (stereo not drawn)	.	.	.	.	45µM	.
Cc1ccccc1OCC(=O)Nc1ccc(S(=O)(=O)N(Cc2ccccc2)c2ccccc2)cc1	.	.	/	.	.	79µM
COc1ccc(-c2nc3ccc(NC(=O)CO)cc3c(=O)n2Cc2cccc(Cl)c2)cc1COc1ccc(NC(C)=O)cc1	.	/	/	/	/	56µM
CCOc1ccc2c(=O)c(Oc3cc(C)cc(C)c3)coc2c1	/	/	/	/	.	/
O=C(CSc1ncnc2c1oc1ccccc12)NCc1ccco1	.	14µM	.	50µM	.	.
C#CCOCCOCCOCCNc1nc(N2CCN(C(=O)[C@H](Cc3ccc(O)cc3)n3cc([C@@H](N)CC(C)C)nn3)CC2)nc(N2CCN(C(=O)[C@H](Cc3cc4ccccc4[nH]3)n3cc([C@@H](N)CC(C)C)nn3)CC2)n1	.	.[12.7 µM]	.	25µM	?	10µM
COc1ccc(NC(=O)CSc2nnc(C3CC3)n2C)cc1	.	.	24µM	.	.	10µM
O=S(=O)(CCSc1ccc(C(F)(F)F)cn1)c1ccccc1	.	.	.	.	.	.
Cc1c(NC(=O)CSc2ccc3c(c2)OCCO3)c(=O)n(-c2ccccc2)n1C	?	.	27µM	.	.	50µM
CNc1ccc(Br)cc(C(=O)/C=C/c2ccc(OC)cc2OC)c1=O	?	7.9µM	?	32µM	?	32µM
Cc1ccc(C(c2ccc(C)o2)c2cccc([N+](=O)[O-])c2O)o1	?	40µM	?	40µM	?	50µM
COc1ccc(NC(=S)NC(=O)c2cc3ccccc3o2)c(OC)c1	.	10µM	.	.	?	.
Cc1cc(C)c(NC(=S)NC(CO)(CO)CO)c(C)c1	.	10µM	.	.	.	89µM
SMILES	HP1b binding inh	G9a inh	PLK1 PBD inh	BAZ2B block	ALOX12 inh	JMJD2A Tudor
O=C(O)CSc1c2c(nc3cc(C(=O)Nc4ccc(F)c(Cl)c4)ccc13)CCCC2	.	/	.	50µM	.	.
Clc1cccc(Cl)c1C1Nc2cccc3cccc(c23)N1	?	16µM	.	25µM	?	45µM
CCOc1ccc(N(C)C(CNS(=O)(=O)c2ccccc2)c2ccccc2)cc1 (stereo not drawn)	?	11µM	/	11µM	.	28µM
c1ccc2c(-c3nn[nH]n3)cccc2c1	.	.	.	.	.	.
CC(Sc1nnc(-c2cccnc2)n1N)C(=O)N1CCOCC1 (stereo not drawn)	.	.	.	.	.	.
COc1ccccc1NC(=O)CN1CCN(CC(=O)Nc2cc(C)ccc2OC)CC1	.	.	.	.	.	.
CN(C)c1ccc(NC(=O)/C=C/c2ccccc2Cl)cc1	.	1.1µM	.	.	.	.
N[C@@H]1CONC1=O	/	20µM!	/	.	.	/
CC(C)Cn1cc(NC(=O)NCc2ccccc2)c2ccccc2c1=O	.	?	/	.	.	.
O=C(CNS(=O)(=O)c1ccc2ccccc2c1)OCc1nnc(-c2ccccc2)o1	.	22µM	.	.	.	.
Cc1cc(S(=O)(=O)N2CCOCC2)ccc1OCC(=O)Nc1ccc(F)cc1F	.	.	.	.	.	.
COc1cc(NC(=O)CSc2ncnc3sc4c(c23)CCCC4)c(C(=O)O)cc1OC	.	?	27µM	.	.	.
CC(=O)c1c[nH]c2ccccc12	/	/	/	/	.	/
O=C(COC(=O)c1ccc(NS(=O)(=O)c2ccc(Br)s2)cc1)NC1CCCC1	.	.	.	.	.	.
Cc1cccc(NC(=O)CSc2nnc(-c3ccccc3)n2N)c1C	.	.	.	.	.	.
CCC(=O)NC(=S)Nc1ccc(NC(=O)c2ccc(C)c([N+](=O)[O-])c2)cc1	.	7.9µM	.	.	.	.
COc1cccc(-n2ccnc2SCC(=O)Nc2cccc(C)c2C)c1	.	?	/	?	.	.
CCS(=O)(=O)N1Cc2ccccc2CC1C(=O)Nc1ncc(C)s1 (stereo not drawn)	.	.	.	.	.	.
Fc1ccccc1C1c2cccn2CCN1C(=S)Nc1ccc(Br)cc1 (stereo not drawn)	.	25µM	.	.	?	.
O=C(NC(Cc1ccccc1)C(=O)N1CCN(c2ccccc2O)CC1)c1ccccc1 (stereo not drawn)	.	50µM	.	.	.	.
O=C(O)Cc1nc(-c2cccnc2)sc1-c1ccc(Br)cc1	.	?	?	.	28µM	.

High-throughput results (PubChem)
